# According to the supplement of paper PMC8183993:
# Values joined by “and” are separate entries in the source; they are usually repeats but may differ in a detail not shown here. Equal entries are not always repeated. Structures can show the parent of a compound that is named as a salt. ± gives the standard deviation of the averaged measurements. The full ranking holds about 3,200 compounds; the median of “nuclei count (viability) relative to DMSO” is about 99, and the lowest 2% start at about 16. The sample as a whole holds a higher share of the lowest values than the screen did.
# Tested on: U2OS
# Assay: nuclei count (viability) relative to DMSO (% of DMSO); higher = more viable cells
# Conditions: 10 µM; 24 h
# Protocol: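 Primary image-based screen in U2OS cells: compounds at 10 uM for 24 h, then a 1 h o-propargyl-puromycin (OPP) pulse, click labelling, and high-throughput microscopy. Mean cytoplasmic OPP intensity and nuclei count were normalised to DMSO wells within each plate (DMSO = 100) and averaged over triplicate plates.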
row,SMILES,nuclei count
1,"C/C=C1\NC(=O)[C@H]2CSSCC/C=C/[C@H](CC(=O)N[C@H](C(C)C)C(=O)N2)OC(=O)[C@H](C(C)C)NC1=O [Romidepsin (FK228 ,depsipeptide)]",8.81
2,CC#CCOC(=O)C1=CCCN(C)C1 [Arecaidine but-2-ynyl ester tosylate],101
3,CNC(=O)c1cc(Oc2ccc(NC(=O)Nc3cc(C(C)(C)C)nn3-c3ccc4ncccc4c3)c(F)c2)ccn1 [DCC-2036 (Rebastinib)],70.1
4,NC(=O)c1ccncc1 [Isonicotinamide],99.6
5,O=C(/C=C/c1ccc2ccccc2n1)c1ccncc1,11.3
6,C=CC(=O)c1ccc2ccccc2c1,105
7,COC(=O)C1=C(C)NC(C)=C(C(=O)OCCSc2ccccc2)C1C (stereo not drawn),97.8
8,CCS(=O)(=O)N1CCC[C@@H]2CN3CCc4cc(OC)ccc4[C@@H]3C[C@@H]21,101
9,O=C1c2ccccc2C(=O)c2c1ccc(O)c2O [Alizarin],89.7
10,CC1=CC(=O)c2ccccc2C1=O [Menadione],54.1
11,CC[C@H](C)[C@H](N)C1=N[C@H](C(=O)N[C@@H](CC(C)C)C(=O)N[C@H](CCC(=O)[O-])C(=O)N[C@H](C(=O)N[C@H]2CCCCNC(=O)[C@H](CC(N)=O)NC(=O)[C@@H](CC(=O)[O-])NC(=O)[C@H](Cc3cnc[nH]3)NC(=O)[C@@H](Cc3ccccc3)NC(=O)[C@H]([C@@H](C)CC)NC(=O)[C@@H](CCCN)NC2=O)[C@@H](C)CC)CS1.[Zn+2] [Bacitracin zinc],109
12,CC(C)NCC(O)COc1ccc(COCCOC(C)C)cc1 (racemic) [(±)-Bisoprolol hemifumarate],102
13,CCC[C@H](NC(=O)/C(C#N)=C/c1cccc(Br)n1)c1ccccc1,5.45
14,N#C/C(=C\c1ccc(O)c(O)c1)C(=O)Nc1ccccc1,83.4
15,C[C@H](NC(=O)/C(C#N)=C/c1cccc(Br)n1)c1ccccc1,7.49 ± 1.2
16,N#C/C(=C\c1ccc(O)c(O)c1)C(=O)NCc1ccccc1,102 and 98.5
17,"C[C@H](NC(=O)/C(C#N)=C/c1ccc(O)c(O)c1)c1ccccc1 [Tyrphostin B44, (+) enantiomer]",93.4
18,CC(C)c1cccc(=O)c(O)c1 [Hinokitiol],87.3
19,CCC(C)[C@H](NS(=O)(=O)c1cccc2ccccc12)C(=O)N[C@H](C=O)Cc1c[nH]c2ccccc12 (stereo partly drawn),90.3
20,CNC(=O)CN(CCN(CCN(CC(=O)O)CC(=O)NC)CC(=O)O)CC(=O)O.O.[Gd] [Gadodiamide (Omniscan)],101
21,Cc1ccccc1C(=O)Nc1ccc(C(=O)N2CCCC(N(C)C)c3ccccc32)cc1 (stereo not drawn) [Mozavaptan],41.2

row,SMILES,nuclei count
1,N[C@@H](CS(=O)O)C(=O)O [L-Cysteinesulfinic acid],102
2,CC1=NN(c2ccc(C)c(C)c2)C(=O)/C1=N\Nc1cccc(-c2cccc(C(=O)O)c2)c1O,98.3
3,C=CC(=O)Nc1cccc(Sc2nc(Nc3ccc(N4CCN(C)CC4)cc3)ncc2Cl)c1,13.6
4,CCC(=O)Nc1cccc(Oc2nc(Nc3ccc(N4CCN(C)CC4)cc3OC)ncc2Cl)c1,94.6
5,C=CC(=O)Nc1cccc(Oc2nc(Nc3ccc(N4CCN(C)CC4)cc3)ncc2Cl)c1,6.24
6,C=CC(=O)Nc1ccc2ncnc(Nc3cccc(Br)c3)c2c1,79.2 ± 4.8
7,C=CC(=O)Nc1cccc(Nc2nc(Nc3ccc(Oc4ccnc(C(=O)NC)c4)cc3)ncc2F)c1,63.4
8,C=CC(=O)Nc1cccc(Oc2nc(Nc3ccc(N4CCN(C)CC4)cc3OC)ncc2Cl)c1,107
9,NC1CCN(c2cccc(Cl)n2)CC1,103
10,COC(=O)C1=C(C)NC(C)=C(C(=O)NCCCN2CCC(c3ccccc3)(c3ccccc3)CC2)C1c1ccc([N+](=O)[O-])cc1 (stereo not drawn),55.1
11,O=C(O)CCc1ccc(NCc2cccc(Oc3ccccc3)c2)cc1,90.2
12,COC(C)(C)CCCC(C)C/C=C/C(C)=C/C(=O)O (stereo not drawn) [Methoprene acid],105
13,COc1ccc(CN2C(=O)C(=O)c3cc(OC(F)(F)F)ccc32)cc1,17.3
14,O=C1Nc2ccc([N+](=O)[O-])cc2C1=O [5-Nitroisatin],99
15,CS(=O)(=O)Nc1ccc([N+](=O)[O-])cc1Oc1ccccc1 [Nimesulide],103 ± 6.9
16,O=[N+]([O-])c1ccc2c(c1)S(=O)(=O)C=C2 [Stattic],14.1
17,CCCC[P+](CCCC)(CCCC)Cc1ccc(NC(=O)C(Cc2ccc3ccccc3c2)NC(=NC2CCCCC2)NC2CCCCC2)cc1 (stereo not drawn),94.1
18,CC(C)C[C@H](NC(=O)[C@H](Cc1ccccc1)NC(=O)c1cnccn1)B(O)O [Bortezomib (Velcade)],7.65
19,CC(C)C[C@H](NC(=O)[C@@H](O)[C@H](N)Cc1ccccc1)C(=O)O [Bestatin],94.4
20,Nc1nc(NCCc2ccc(O)cc2)nc2nc(-c3ccco3)nn12,114
21,CCCOc1ccn2c(C(C)=O)cc(-c3ccccc3S(C)(=O)=O)c2c1,96.4

row,SMILES,nuclei count
1,Cc1cc(=O)n(C)c2cc(N3C(=O)CC[C@H](NS(=O)(=O)CC(C)C)[C@H]3c3ccc(Cl)cc3)ccc12,104
2,COCCCN1CCC(NC(=O)c2cc(Cl)c(N)c3c2OCC3)CC1 [Prucalopride],103
3,O=c1[nH]nc(Sc2ncc([N+](=O)[O-])s2)n1-c1ccc2c(c1)OCCO2,6.42 ± 2.8
4,O=C1NCCN1c1ncc([N+](=O)[O-])s1 [Niridazole],90.4
5,O=c1nc2ccccc2c2n1CC(CN1CCN(c3ccccc3)CC1)N2 (stereo not drawn),100
6,COc1cc2c(cc1OC)CN(CCc1ccc(NC(=O)c3cc(OC)c(OC)cc3NC(=O)c3cnc4ccccc4c3)cc1)CC2 [Tariquidar],96.8
7,"CCCCC/C=C/C=C1/C(=O)C=C[C@@H]1C/C=C\CCCC(=O)O [15-Deoxy-D12,14-prostaglandin J2]",85.6
8,O=C(Nc1ccccc1-c1cn2c(CN3CCNCC3)csc2n1)c1cnc2ccccc2n1,12.2
9,O=[N+]([O-])c1cccc2c(Br)[nH]nc12 [3-Bromo-7-nitroindazole],102
10,CCC(=O)OCN1C(=O)C=CC1=O,109
11,CN(CCOc1ccc(-c2ccc3c(c2)OCO3)cc1C(C)(C)C)CC(=O)O,98
12,COC(=O)[C@H](Cc1ccccc1)NC(=O)[C@@H](N)CC(=O)O [Aspartame],108
13,COC[C@H](NC(=O)c1cnc(C)s1)C(=O)N[C@@H](COC)C(=O)N[C@@H](Cc1ccccc1)C(=O)[C@@]1(C)CO1 [Oprozomib (ONX 0912)],11.1
14,O=C(CCc1ccc(O)cc1)c1c(O)cc(O)cc1O[C@@H]1O[C@H](CO)[C@@H](O)[C@H](O)[C@H]1O [Phlorizin (Phloridzin)],82.5
15,Oc1cc2c(c(Cl)c1O)CCNCC2c1ccccc1 (stereo not drawn),91.2
16,O=C1CCc2c(ccc3ccccc23)O1 [Splitomicin],104 ± 5.1
17,CCCC[C@@H](C=O)NC(=O)[C@H](CC(C)C)NC(=O)OCc1ccccc1 [Calpeptin],102 ± 1.9
18,CC(NC(=O)C(Cc1ccccc1)NC(=O)OCc1ccccc1)C(=O)CF (stereo not drawn),95
19,CC(C)C[C@@H](C=O)NC(=O)[C@H](CC(C)C)NC(=O)[C@H](CC(C)C)NC(=O)OCc1ccccc1,10.9 and 7.59
20,CC1C(=O)OC2C(O)C34C5CC(C(C)(C)C)C36C(OC(=O)C6O)OC4(C(=O)O5)C12O (stereo not drawn) [Ginkgolide B],95
21,NCCCCCc1c[nH]cn1 [Impentamine dihydrobromide],90.5

row,SMILES,nuclei count
1,CN(Cc1ccccc1)C(=O)[C@H](Cc1ccc2ccccc2c1)NC(=O)[C@@H]1CCCN1C(=O)Nc1ccccc1[N+](=O)[O-],100
2,OC(c1cc(C(F)(F)F)nc2c(C(F)(F)F)cccc12)C1CCCCN1 (stereo not drawn) [Mefloquine hydrochloride],10.7
3,Oc1ccc(OC2CCCCO2)cc1 (stereo not drawn) [Deoxyarbutin],91.1
4,COC(=O)[C@@H]1CC2=CC(=O)CC[C@]2(C)[C@@]23O[C@@H]2C[C@@]2(C)[C@@H](CC[C@@]24CCC(=O)O4)[C@H]13 [Eplerenone],104 ± 3.6
5,CC(C)Oc1cc(Nc2nc(N[C@@H](C)c3ccc(F)cn3)ncc2Cl)n[nH]1,52.7
6,Cc1cc(Nc2ncc(Cl)c(Nc3ccccc3S(=O)(=O)C(C)C)n2)c(OC(C)C)cc1C1CCNCC1 [Ceritinib (LDK378)],14.7
7,Cc1cccc(C)c1NC(=O)C[N+](C)(C)C,106
8,CCn1nnc2c(N3CCOCC3)nc(-c3ccc(NC(=O)Nc4ccc(C(=O)N5CCN(C)CC5)cc4)cc3)nc21,77.7
9,CC(C)c1ccc(Cn2ccc3c4c(N)nc(NC5CC5)nc4ccc32)cc1,29.3
10,Cc1c(NC(=O)N2CCOCC2)ccc2c1c1ccccc1n2C(C)C,94.6
11,CC(C)C[C@H](NC(=O)CNC(=O)c1cc(Cl)ccc1Cl)B1OC(=O)C(CC(=O)O)(CC(=O)O)O1,11.6
12,CC(C)C[C@H](NC(=O)CNC(=O)c1cc(Cl)ccc1Cl)B(O)O,9.55
13,CC(C)C[C@H](NC(=O)[C@H](CCC(=O)O)NC(=O)CNC(=O)c1ccc(/C=C/C(=O)O)cc1)C(N)=O,97.5
14,N=C(N)c1ccc(N2CCN(C3CCN(CC(=O)O)CC3)CC2)cc1,104
15,CCCC(=O)[O-].[Na+] [Sodium butyrate],89.2
16,CC1=C(/C=C/C(C)=C/C=C/C(C)=C/C(=O)O)C(C)(C)CCC1O (stereo not drawn) [4-Hydroxyretinoic acid],101
17,NC(C(=O)O)c1ccc(C(=O)O)c(C(=O)O)c1 (racemic),102
18,COc1cccc(-c2cc(NCc3ccc4c(c3)OCO4)nc(N)n2)c1,19.1
19,CC(C)[C@H]1c2ccc(F)cc2CC[C@@]1(CCN(C)CCCc1nc2ccccc2[nH]1)OC(=O)C1CC1 [NNC 55-0396 dihydrochloride],10.5
20,COCC(=O)O[C@]1(CCN(C)CCCc2nc3ccccc3[nH]2)CCc2cc(F)ccc2[C@@H]1C(C)C [Mibefradil dihydrochloride],81.7
